Experimental data: the supplement of paper PMC11732987, “Enantioselective OTUD7B fragment discovery through chemoproteomics screening and high-throughput optimisation” (Communications Chemistry, 2025)

How the values were obtained:
Assay in all cases: log2 ratio of Biotin-Ahx-Ub-VS probe labelling (fragment/DMSO); higher = less target engagement (more negative = stronger competition), active = hit call of the paper (q ≤ 0.05, log2 ratio ≤ -1)
Settings in all cases: compound concentration: 200 uM; treatment time: 3 h
ALG13 = target: T1, ALG13 (UniProt Q9NP73)
T1 sequence (whole entry): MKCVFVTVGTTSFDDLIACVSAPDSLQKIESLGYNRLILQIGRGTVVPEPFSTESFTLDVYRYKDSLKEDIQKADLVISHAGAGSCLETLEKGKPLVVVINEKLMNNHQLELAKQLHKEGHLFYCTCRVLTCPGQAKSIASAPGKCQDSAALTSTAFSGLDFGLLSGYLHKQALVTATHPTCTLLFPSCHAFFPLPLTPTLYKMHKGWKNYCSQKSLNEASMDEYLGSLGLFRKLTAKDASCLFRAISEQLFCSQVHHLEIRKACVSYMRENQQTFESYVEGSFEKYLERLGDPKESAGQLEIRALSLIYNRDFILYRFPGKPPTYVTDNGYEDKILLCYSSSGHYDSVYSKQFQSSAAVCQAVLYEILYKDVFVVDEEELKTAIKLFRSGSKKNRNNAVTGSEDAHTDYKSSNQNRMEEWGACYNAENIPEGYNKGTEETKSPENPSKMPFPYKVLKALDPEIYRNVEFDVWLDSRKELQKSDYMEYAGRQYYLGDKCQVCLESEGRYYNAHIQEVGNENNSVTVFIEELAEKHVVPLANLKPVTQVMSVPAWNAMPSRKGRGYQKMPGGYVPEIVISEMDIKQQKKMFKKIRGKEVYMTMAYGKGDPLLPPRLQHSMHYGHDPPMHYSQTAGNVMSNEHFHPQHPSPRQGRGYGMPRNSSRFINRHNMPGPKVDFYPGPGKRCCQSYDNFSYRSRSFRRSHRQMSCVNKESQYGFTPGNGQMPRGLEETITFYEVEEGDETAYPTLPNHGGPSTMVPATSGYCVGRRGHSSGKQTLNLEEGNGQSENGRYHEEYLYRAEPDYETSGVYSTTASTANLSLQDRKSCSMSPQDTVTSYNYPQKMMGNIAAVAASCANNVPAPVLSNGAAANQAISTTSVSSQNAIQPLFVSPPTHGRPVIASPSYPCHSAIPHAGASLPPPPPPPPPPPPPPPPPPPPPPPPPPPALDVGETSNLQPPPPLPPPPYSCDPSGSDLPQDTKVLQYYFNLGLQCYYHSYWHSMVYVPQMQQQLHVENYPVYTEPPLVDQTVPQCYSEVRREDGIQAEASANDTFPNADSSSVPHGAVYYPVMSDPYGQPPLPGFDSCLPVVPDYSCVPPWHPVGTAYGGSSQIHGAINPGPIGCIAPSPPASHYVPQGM
Procedure, shortened: (§1)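 HEK293T lysate (495 µg per sample, in Tris/CHAPS/IGEPAL buffer with protease inhibitors) was exposed in triplicate for 3 h to fragment at 200 µM or to vehicle, then to Biotin-Ahx-Ub-VS at 0.5 µM final for 1 h. Labelled DUBs were enriched on NeutrAvidin, digested with LysC and trypsin, and analysed by diaPASEF LC-MS/MS. Spectronaut label-free quantities were normalised to the global median, and values are average log2 ratios of fragment over vehicle from an unpaired t-test. Only proteins with ≥2 unique peptides were used.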

ATXN3 = ATXN3 (UniProt P54252)
Procedure, shortened: as §1

BAP1 = target: T2, BAP1 (UniProt Q92560)
T2 sequence (whole entry): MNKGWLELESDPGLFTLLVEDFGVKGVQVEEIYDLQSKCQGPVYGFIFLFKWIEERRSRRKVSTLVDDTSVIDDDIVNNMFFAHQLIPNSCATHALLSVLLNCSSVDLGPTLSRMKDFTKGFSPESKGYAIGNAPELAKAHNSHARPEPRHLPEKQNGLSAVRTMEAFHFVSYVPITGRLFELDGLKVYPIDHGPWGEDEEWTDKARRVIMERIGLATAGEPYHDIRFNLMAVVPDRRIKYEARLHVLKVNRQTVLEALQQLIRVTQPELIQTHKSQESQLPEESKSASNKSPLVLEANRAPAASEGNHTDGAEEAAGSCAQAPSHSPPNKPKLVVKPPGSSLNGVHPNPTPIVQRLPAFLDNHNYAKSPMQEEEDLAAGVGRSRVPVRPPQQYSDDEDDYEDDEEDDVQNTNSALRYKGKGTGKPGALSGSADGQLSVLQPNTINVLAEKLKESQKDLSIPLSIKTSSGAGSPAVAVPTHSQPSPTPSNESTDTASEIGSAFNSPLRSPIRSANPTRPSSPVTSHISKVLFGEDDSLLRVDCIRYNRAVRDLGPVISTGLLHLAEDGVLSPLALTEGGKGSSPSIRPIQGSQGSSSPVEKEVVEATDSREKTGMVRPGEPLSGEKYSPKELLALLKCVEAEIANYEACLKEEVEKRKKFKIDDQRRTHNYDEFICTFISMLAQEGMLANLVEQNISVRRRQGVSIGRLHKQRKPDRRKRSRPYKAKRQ
Procedure, shortened: as §1

EIF3F = EIF3F (UniProt O00303)
Procedure, shortened: as §1

EIF3H = EIF3H (UniProt O15372)
Procedure, shortened: as §1

FAM105A = target: T3, FAM105A (UniProt Q9NUU6)
T3 sequence (whole entry): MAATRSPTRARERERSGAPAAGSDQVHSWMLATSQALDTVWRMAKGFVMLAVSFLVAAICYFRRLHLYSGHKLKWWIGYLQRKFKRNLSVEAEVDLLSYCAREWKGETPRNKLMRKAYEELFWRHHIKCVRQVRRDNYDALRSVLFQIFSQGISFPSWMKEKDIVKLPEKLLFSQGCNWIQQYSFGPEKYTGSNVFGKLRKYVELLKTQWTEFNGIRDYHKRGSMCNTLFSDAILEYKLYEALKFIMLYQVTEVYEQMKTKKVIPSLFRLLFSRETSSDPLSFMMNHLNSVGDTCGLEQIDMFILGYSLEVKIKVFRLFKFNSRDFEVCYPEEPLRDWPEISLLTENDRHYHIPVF
Procedure, shortened: as §1

OTUB1 = OTUB1 (UniProt Q96FW1)
Procedure, shortened: as §1

OTUD4 = target: T4, OTUD4 (UniProt Q01804)
T4 sequence (whole entry): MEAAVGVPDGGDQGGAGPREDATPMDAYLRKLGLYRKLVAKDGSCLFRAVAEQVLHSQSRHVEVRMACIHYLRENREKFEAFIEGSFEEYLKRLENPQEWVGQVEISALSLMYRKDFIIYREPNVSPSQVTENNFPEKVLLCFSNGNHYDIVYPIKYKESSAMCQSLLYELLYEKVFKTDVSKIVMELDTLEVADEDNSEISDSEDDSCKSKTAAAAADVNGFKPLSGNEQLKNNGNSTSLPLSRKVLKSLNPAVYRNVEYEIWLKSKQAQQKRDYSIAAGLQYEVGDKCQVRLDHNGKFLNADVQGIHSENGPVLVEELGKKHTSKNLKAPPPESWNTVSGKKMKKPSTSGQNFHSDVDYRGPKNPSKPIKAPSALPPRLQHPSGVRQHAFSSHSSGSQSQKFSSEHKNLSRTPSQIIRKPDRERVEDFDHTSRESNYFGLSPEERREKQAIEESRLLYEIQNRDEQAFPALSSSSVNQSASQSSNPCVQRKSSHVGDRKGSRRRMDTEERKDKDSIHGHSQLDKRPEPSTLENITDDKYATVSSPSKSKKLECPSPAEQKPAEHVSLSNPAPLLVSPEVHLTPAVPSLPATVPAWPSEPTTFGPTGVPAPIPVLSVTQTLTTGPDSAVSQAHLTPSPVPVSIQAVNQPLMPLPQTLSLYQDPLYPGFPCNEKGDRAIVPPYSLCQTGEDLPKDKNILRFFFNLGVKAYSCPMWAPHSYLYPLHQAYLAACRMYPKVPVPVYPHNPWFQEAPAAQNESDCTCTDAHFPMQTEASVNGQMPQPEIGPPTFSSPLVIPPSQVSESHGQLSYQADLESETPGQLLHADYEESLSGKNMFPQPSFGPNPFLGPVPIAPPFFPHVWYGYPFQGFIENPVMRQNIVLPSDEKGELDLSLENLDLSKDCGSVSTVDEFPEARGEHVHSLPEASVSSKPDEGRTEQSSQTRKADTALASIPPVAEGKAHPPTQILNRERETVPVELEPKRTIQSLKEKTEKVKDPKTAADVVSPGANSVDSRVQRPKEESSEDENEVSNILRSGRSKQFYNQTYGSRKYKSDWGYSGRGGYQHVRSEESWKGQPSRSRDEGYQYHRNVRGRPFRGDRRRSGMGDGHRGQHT
Procedure, shortened: as §1

OTUD5 = target: T5, OTUD5 (UniProt Q96G74)
T5 sequence (whole entry): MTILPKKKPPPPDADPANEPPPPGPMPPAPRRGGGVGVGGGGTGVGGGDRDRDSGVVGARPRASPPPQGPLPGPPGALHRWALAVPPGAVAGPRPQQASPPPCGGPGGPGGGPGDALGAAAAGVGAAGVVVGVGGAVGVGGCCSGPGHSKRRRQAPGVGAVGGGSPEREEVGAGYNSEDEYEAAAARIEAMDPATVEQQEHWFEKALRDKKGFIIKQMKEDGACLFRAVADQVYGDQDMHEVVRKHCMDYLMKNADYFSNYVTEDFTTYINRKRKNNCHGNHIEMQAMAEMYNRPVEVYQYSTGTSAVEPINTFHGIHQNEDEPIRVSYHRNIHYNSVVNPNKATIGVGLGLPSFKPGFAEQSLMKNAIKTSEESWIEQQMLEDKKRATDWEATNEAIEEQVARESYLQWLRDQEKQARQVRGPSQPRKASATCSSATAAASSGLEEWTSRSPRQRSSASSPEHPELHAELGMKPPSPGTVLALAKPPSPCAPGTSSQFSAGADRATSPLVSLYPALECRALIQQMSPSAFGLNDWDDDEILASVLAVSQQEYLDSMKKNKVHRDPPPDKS
Procedure, shortened: as §1

Measured: log2 ratio of Biotin-Ahx-Ub-VS probe labelling

Chain of ATXN3 (P54252 whole entry): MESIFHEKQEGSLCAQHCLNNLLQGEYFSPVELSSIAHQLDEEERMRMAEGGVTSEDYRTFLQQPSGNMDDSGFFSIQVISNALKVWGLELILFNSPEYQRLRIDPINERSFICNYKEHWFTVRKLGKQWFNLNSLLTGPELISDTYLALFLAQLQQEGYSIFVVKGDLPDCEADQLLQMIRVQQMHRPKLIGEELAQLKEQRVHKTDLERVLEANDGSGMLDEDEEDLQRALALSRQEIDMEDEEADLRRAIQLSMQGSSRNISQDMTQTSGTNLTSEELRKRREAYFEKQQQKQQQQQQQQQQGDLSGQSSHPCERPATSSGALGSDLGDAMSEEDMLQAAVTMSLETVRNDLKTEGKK
Chain of EIF3F (O00303 whole entry): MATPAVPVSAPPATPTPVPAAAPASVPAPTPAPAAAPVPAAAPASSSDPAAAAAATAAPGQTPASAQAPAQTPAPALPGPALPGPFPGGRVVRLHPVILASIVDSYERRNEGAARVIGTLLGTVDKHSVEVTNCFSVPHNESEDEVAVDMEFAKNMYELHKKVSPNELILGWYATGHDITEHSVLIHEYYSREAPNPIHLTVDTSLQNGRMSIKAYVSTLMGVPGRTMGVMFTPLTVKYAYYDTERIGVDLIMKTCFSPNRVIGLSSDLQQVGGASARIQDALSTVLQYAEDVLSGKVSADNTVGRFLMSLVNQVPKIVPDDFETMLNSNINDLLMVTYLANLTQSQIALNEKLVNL
Chain of OTUB1 (Q96FW1 whole entry): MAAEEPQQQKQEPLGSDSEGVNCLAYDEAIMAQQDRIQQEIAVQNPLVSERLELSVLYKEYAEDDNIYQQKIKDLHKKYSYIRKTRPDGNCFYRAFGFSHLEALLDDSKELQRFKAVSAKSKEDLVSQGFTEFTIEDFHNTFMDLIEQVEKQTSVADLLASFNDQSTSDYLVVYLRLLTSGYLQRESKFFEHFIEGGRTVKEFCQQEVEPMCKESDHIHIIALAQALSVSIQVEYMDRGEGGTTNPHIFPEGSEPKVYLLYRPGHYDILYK
Chain of EIF3H (O15372 whole entry): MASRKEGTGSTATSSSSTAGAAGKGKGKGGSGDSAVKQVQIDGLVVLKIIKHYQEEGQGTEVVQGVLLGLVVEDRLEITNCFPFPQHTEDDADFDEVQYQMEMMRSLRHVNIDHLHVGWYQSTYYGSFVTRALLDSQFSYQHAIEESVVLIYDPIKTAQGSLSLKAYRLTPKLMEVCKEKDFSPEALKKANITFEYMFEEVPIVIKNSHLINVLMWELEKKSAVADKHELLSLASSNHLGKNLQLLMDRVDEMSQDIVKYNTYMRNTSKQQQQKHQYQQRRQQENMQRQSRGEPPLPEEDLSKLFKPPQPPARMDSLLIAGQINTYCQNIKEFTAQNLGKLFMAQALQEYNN

O=C(CCl)N1CCN(c2nc3ccccc3o2)CC1
active: ATXN3 -1.05 | BAP1 -1.05
inactive: ALG13 0.254 | EIF3F -0.704 | EIF3H -0.664 | FAM105A 0.0333 | OTUB1 0.0507 | OTUD4 -0.141 | OTUD5 -0.83
